# DRD3 antagonist = blocks the human D3 dopamine receptor | P35462 | D3R cells, DiscoveRx beta-arrestin luminescence, antagonist mode; stronger effect = lower value | max response, negative = inhibition, % | 360,000 compounds, 2.5% hits; in the data active = max response below about -50%; inconclusive = no clear call, values can overlap the other calls; also: % is scaled to controls: 0 for no effect and ±100 for the full control effect
# Target sequence (P35462 whole entry, looked up): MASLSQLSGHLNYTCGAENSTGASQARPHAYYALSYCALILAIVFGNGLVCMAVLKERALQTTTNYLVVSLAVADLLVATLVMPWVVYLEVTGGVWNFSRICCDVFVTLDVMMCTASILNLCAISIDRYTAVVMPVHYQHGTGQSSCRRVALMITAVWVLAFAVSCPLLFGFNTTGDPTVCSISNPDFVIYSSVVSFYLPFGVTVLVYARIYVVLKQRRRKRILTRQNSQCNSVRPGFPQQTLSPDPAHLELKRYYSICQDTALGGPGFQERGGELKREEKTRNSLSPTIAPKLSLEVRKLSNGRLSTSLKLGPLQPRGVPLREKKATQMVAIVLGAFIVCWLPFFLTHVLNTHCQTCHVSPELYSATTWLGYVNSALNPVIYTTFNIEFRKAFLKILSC
#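 Cells expressing the human receptor were seeded at 1500 cells/well, incubated overnight at 37 degrees C in 5% CO2, then exposed to library compounds with dopamine controls for 90 minutes at 37 degrees C before luminescent detection.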
# D1 antagonist = blocks dopamine activation of the human D1 receptor; P21728; HEK293 TREx D1 cells, calcium flux, dopamine EC80; stronger effect = lower value; activity change, negative = inhibition, % at 10 µM; 360,000 compounds, 3.2% hits; AID 504652; in the data active = activity change below about -30%; also: % is scaled to controls: 0 for no effect and ±100 for the full control effect
#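 Allosteric or orthosteric antagonism assessed as attenuation of the calcium response to EC80 dopamine, added 180 s after compound, in induced HEK293 Trex D1 cells loaded with no-wash calcium dye.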
# D1 ag = activates the human D1 dopamine receptor; P21728; HEK293 T-REx D1 cells, calcium flux, agonist mode; activation, % at 2 µM; 360,000 compounds, 1% hits; in the data active = activation above about 30%; also: 0% is about no effect
#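 Tetracycline-induced HEK293 TREx D1 cells, force-coupled to calcium signalling, were dye-loaded with a no-wash calcium kit. Compound was pin-added after a 10 s baseline. Fluorescence was read kinetically at 1 cycle/s for 180 s, with calcium rises flagged as agonism.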
# D3 ag = D3 dopamine receptor (human) agonism | D3R DiscoveRx beta-arrestin cells, luminescence, 90 min | P35462 | 410,000 compounds, 0.58% hits | AID 652048 | max activation, %; in the data active = max activation above about 30%; also: 0% is about no effect
#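 Agonist-mode cell screen: cells plated at 1500/well and incubated overnight at 37 °C, then exposed to library compounds for 90 min at 37 °C. Detection reagent was added for 30–60 min at room temperature, and luminescence was read.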
# BCR signal inh = chronic active BCR signaling inhibition; ABC-DLBCL IkBa-CBG/CBR reporter, luminescence ratio, 4 h; Potency, µM (highest dose often 46.1 µM), for inactives: at the top dose activity change, negative = inhibition, usual class: inhibitors; 340,000 compounds, 0.05% hits; AID 493014; active = well fitted inhibition curve with a large enough effect in the signal ratio, with a control signal flat, not every such curve was filed as active; inconclusive = small, poorly fitted or top-dose-only effect, or effect the other way, or a change in a side signal; the % refers to the signal ratio;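 also: potency is read from the fitted curve at half-maximal effect; plate controls were basal doxycycline-induced cells for no effect and cells given 10 µM MG132 for full effect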
#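 Cell line TMD8 (human ABC DLBCL), stably expressing tet-inducible CBG68-IkBa fusion and CBR; IMDM/0.5% FBS; cpd up to 46 uM; dox induction, 4 h, 37C/5% CO2; dual luminescence; green/red ratio; MG132 control.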
# D1 PAM = human D1 dopamine receptor positive modulation. potentiation, % at 10 µM. P21728. 360,000 compounds, 0.036% hits. HEK293 TREx D1 cells, calcium flux, dopamine EC20 potentiation; in the data active = potentiation above about 30%; also: 0% is about no effect
# The depositor's hits bear a star; ? = inconclusive; / = not tested or not shown. Most compounds without a hit are left out; they make up all but 6% or so of the library.
SMILES,DRD3 antagonist,D1 antagonist,D1 ag,D3 ag,BCR signal inh,D1 PAM
COc1ncnc(OC)c1S(=O)(=O)Nc1ccc(C(F)(F)F)cc1,-0.5,-31.2*,-0.3,1.4,-2.9%,-6.8
O=C(NNC(=O)c1ccc(Cl)cc1Cl)Nc1ccccc1,-15.6,-37.8*,0.5,2.1,2.2%,-14.7
Cc1ccc2[nH]c3c(=O)n(CC(=O)N4CCCCC4)ncc3c2c1,/,2.5,2.7,3.3,/,-2.4
CCOc1ccc(-c2cc3c(=O)n(Cc4nc(-c5ccc(OC(C)C)cc5)oc4C)ccn3n2)cc1Cl,/,-36.1*,1.6,-11.1,/,-0.1
COc1ccc(/C=C2/CSC/C(=C/c3ccc(OC)c(OC)c3)C2=O)cc1OC,-50.2*,/,/,0.8,/,/
CCc1cccc(NC(=O)COC(=O)C2COc3ccccc3O2)c1 (configuration not stated),0.0,/,/,-4.3,/,/
C[C@@H]1C=C[C@](Cc2ccccc2)(C(=O)O)N1C(=O)c1ccccc1,0.0,/,/,-10.7,/,/
CCOC(=O)C1CCN(Cc2ccc(F)cc2)CC1,?,-5.1,0.1,-48.5,-9.9%,0.9
O=C(c1cnc(Cl)c(Cl)c1)N1CCN(S(=O)(=O)c2cccs2)CC1,-6.7,/,/,-0.1,/,/
CCCN1C(=O)/C(=C\C=C2\N(CC)c3ccccc3C2(C)C)SC1=S,-24.6,1.6,91.8*,-4.8,?,-2.1
Cc1ccc(OC(C)C(=O)Nc2ccncc2)cc1C (configuration not stated),3.3,-32.2*,17.8,14.3,-7.1%,-7.6
CCCCN(C)C(=O)C1CCN(Cc2cccnc2)CC1,2.5,10.0,0.6,-11.0,-3.6%,-17.9
Cc1nn(C)c(C)c1N1C(=O)c2cccc3c(N)ccc(c23)C1=O,16.9,-27.2,355.5*,2.5,-1.4%,6.5
CS(=O)(=O)c1ccc([C@@H](O)[C@@H](CO)NC(=O)C(Cl)Cl)cc1,-51.2*,-10.5,-2.0,-24.9,-8.6%,3.2
Cc1noc(NS(=O)(=O)c2ccc(NC(=O)Nc3ccc(Cl)c(Cl)c3)cc2)c1C,-77.1*,-47.5*,32.8*,4.9,-2.1%,-12.8
C[C@@H](NC(=O)c1nc[nH]c1C(=O)N[C@@H](Cc1ccccc1)C(=O)OC(C)(C)C)c1ccccc1,-24.8,-10.6,5.6,0.0,14.7%,-3.3
c1ccc(CCNCC2COc3ccccc3O2)cc1 (configuration not stated),-85.5*,4.1,3.0,-3.4,?,-9.2
CN1CCN(C(=O)CCNC(=O)Cn2ccc3ccccc3c2=O)CC1,?,0.8,1.2,-2.8,?,4.1
CC(C)(C)c1ccc(C(=O)N2CCN(Cc3ccccc3)CC2)cc1,?,-13.9,2.6,-7.4,?,0.0
COc1ccc(S(=O)(=O)N2CCOCC2)cc1NC(=O)Cc1ccc(F)cc1,-9.0,/,/,-6.0,/,/
O=C(Nc1ccccc1)N1CCC(c2ccccc2)C1 (configuration not stated),-8.4,-7.3,3.4,-1.5,?,-10.4
COc1ccc(N=C(N)SCc2ccccn2)cc1,-7.4,-42.8*,21.5,-22.4,?,-10.1
Cn1c(=O)c2cc(S(=O)(=O)NC(Cc3ccccc3)C(=O)Nc3ccc(F)cc3)ccc2n(C)c1=O (configuration not stated),/,-5.8,5.1,-2.5,/,-3.1
Cc1csc(NC(=O)c2sc3nc(-c4cccs4)ccc3c2N)n1,51.4,-3.4,73.3*,39.4*,9.4%,-1.1
O=C(O)CNC(=O)c1ccc(Sc2ccccc2)c([N+](=O)[O-])c1,-18.2,17.0,0.4,-5.8,1.9%,-8.2
SMILES,DRD3 antagonist,D1 antagonist,D1 ag,D3 ag,BCR signal inh,D1 PAM
NS(=O)(=O)c1ccc(NC(=O)COC(=O)C2(c3ccccc3F)CCCC2)cc1,-3.0,-33.6*,1.0,-5.3,1.5%,-7.0
Cc1[nH]n2c(=O)cc(-c3ccc(Cl)cc3)nc2c1-c1ccccc1,/,1.6,-1.0,-19.9,/,-1.5
Cn1c2ccccc2c2cc([N+](=O)[O-])ccc21,-1.3,-5.7,1.0,4.6,?,1.4
COc1ccc(NC(=O)CCNS(=O)(=O)c2ccc3c(c2)CCCC(=O)N3)cc1,/,-13.5,1.4,6.2,/,4.0
Cc1cccc(NC(=O)c2cc(-c3ccc4c(c3)OCCO4)on2)c1,/,-65.8*,34.6*,-18.4,/,-1.3
O=S(=O)(Nc1ccc2c(c1)OCCO2)c1cccc(F)c1,-9.1,2.3,5.5,0.1,-3.8%,-3.0
Cc1ccc(-c2nnc(N3CCCCC3)c3ccccc23)cc1S(=O)(=O)N(C)C,24.3,1.9,0.6,2.4,4.6%,-0.2
CCCCCCc1cc2cc(-c3nnc(-c4ccccc4O)o3)c(=O)oc2cc1O,45.3,2.2,356.3*,15.2,-0.7%,0.2
Cc1cc(OC(=O)c2cc(-c3ccc4c(c3)OCCO4)on2)ccc1Cl,/,-35.7*,10.8,-9.8,/,-2.1
COc1ccccc1Cc1nc2ccccc2nc1SCC(=O)N(C)c1ccc(F)cc1,/,9.6,2.1,-1.8,/,3.2
Clc1ncnc2scc(C3COc4ccccc4O3)c12 (configuration not stated),?,-12.6,0.3,0.6,?,-4.5
CN1CCN(Cc2cccc(Oc3ccc(Cl)cc3)c2)CC1,-51.8*,-26.0,15.3,-35.2,1.3%,-5.5
CC(C)c1ccc(C2OCC(C)([N+](=O)[O-])CO2)cc1 (configuration not stated),-10.1,/,/,-1.3,/,/
N#CC(C(O)c1ccccc1)N1CCOCC1 (configuration not stated),6.0,/,/,7.1,/,/
COc1ccc(C2=CC(=O)C[C@H](c3ccc(OC)cc3)C2)cc1,?,-37.0*,6.4,-11.9,9.5%,-2.5
Fc1ccccc1NC(=S)N(CCN1CCCCCC1)Cc1cccs1,15.9,-31.9*,5.3,-6.2,?,-10.6
Brc1ccc2[nH]c3c(N4CCc5ccccc5C4)ncnc3c2c1,-15.1,/,-0.2,29.2,?,-0.9
Cc1cc(C)c(C(O)c2ncc(-c3ccccc3F)[nH]2)c(C)c1 (configuration not stated),-6.0,/,/,-1.1,/,/
COc1ccc(/C=C2\SC(=O)NC2=S)cc1OC,81.3,2.1,32.5*,12.9,?,5.3
CC(C)C[C@H](NC(=O)[C@H](CCc1ccccc1)NC(=O)CN1CCOCC1)C(=O)N[C@@H](Cc1ccccc1)C(=O)N[C@@H](CC(C)C)C(=O)[C@@]1(C)CO1,/,/,/,6.9,/,/
NC(N)=NC(N)=Nc1cccc2ccccc12,9.1,-10.1,1.1,10.7,1.1%,1.2
Cc1cc(NS(=O)(=O)c2ccc(NC(=O)C(F)(F)F)cc2)nc(C)n1,-8.8,4.6,3.5,30.4*,4.7%,0.6
